In all, about 330,000 compounds went through this assay and about 1,500 (0.45%) were called active. The sample as a whole holds a higher share of actives than the screen did. Unmarked numbers belong to inactive results. Cut-off read from the data, not from the text of the source: active = inhibition above about 45% (passing the limit was not always enough); inconclusive = no clear call, values can overlap the other calls.

Ubiquitin-conjugating enzyme E2 N (Homo sapiens), sequence (P61088 whole entry, looked up): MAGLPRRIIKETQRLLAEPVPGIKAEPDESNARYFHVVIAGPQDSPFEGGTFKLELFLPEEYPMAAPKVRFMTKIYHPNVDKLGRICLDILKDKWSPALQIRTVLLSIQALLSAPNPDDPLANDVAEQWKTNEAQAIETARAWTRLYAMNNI

The experiment addresses Ubiquitin-conjugating enzyme E2 N (Homo sapiens) (UniProt P61088). Put plainly: blockers of UBC13 ubiquitin chain synthesis – biochemical, TR-FRET, uHTS, primary screen (AID 485273). Particulars: UBC13 polyubiquitin chain formation, at 20 µM, hits give high values. Background: In TR-FRET formats the signal depends on donor and acceptor labels being close together.
As for `CNCC(O)c1cc(F)c(OCc2ccccc2)c(OCc2ccccc2)c1F` (stereo not given), the inhibition is 69.2% (active).

Consider `O=C1NC(=O)C(CCc2ccccn2)(Cc2cccc(Cl)c2Cl)C(=O)N1c1ccc(Br)cc1` (stereo not given), for which the inhibition was 0.9%.

`CCOC(=O)c1c(C)c(C(=O)N2CCC3(CC2)OCCO3)c(C)n1CC`: the inhibition was -14.5%.

Take `CCCC[N+]1(C)C2CC(OC(=O)C(CO)c3ccccc3)CC1C1OC12` (stereo not given): the inhibition was 1.6%.

As for `CCN(N=Nc1nonc1OC)c1nonc1OC`, the inhibition was -6.3%.

By inhibition is commonly meant the drop in the measured response relative to a control, in per cent.
